This is an account of results in PubChem BioAssay (NCI).

Test systems include HCT-15 colon; HT29 colon; SNB-75 CNS; SNB-19 CNS; U251 CNS; PC-3 prostate; UACC-62 melanoma; LOX IMVI melanoma; SK-MEL-28 melanoma; EKVX NSCLC; SN12C renal; UO-31 renal; TK-10 renal; ACHN renal; CAKI-1 renal; CCRF-CEM leukemia; MOLT-4 leukemia; SK-MEL-2 melanoma; A498 renal; SK-MEL-5 melanoma.
Common to all, as to assay: NCI-60 one-dose screen, 48 h (100 = growth as untreated, 0 = no growth, -100 = all killed)
Holding throughout (conditions): 10 µM unless noted

The panel holds about 83,000 compounds, 20% with a hit somewhere; the sample as a whole holds those more often.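 Single-concentration screen, 48 h exposure, 96-well plates. Endpoint: percent growth. Below 10 = active.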 A number with no mark means an inactive call. Calls of active or inactive are those of the source.

For the molecule `COc1cc(OC)c(S(N)(=O)=O)cc1C(C)=O`, the growth is 103% with HCT-15 colon; 103% in the experiment with HT29 colon; 130% in the experiment on SNB-75 CNS; 101% in the experiment on SNB-19 CNS; 105% in the experiment on U251 CNS; 94.9% in the experiment with PC-3 prostate. The growth in the experiment on UACC-62 melanoma is 100%; with LOX IMVI melanoma, 105%; with SK-MEL-28 melanoma, 107%; with EKVX NSCLC, 102%; in the experiment on SN12C renal, 97.2%; in the experiment with UO-31 renal, 97.4%. Moreover, the growth in the experiment on TK-10 renal is 94.9%; with ACHN renal, 107%; with CAKI-1 renal, 95.6%; with CCRF-CEM leukemia, 109%.
For the molecule `Cc1ccc(N2C(=O)/C(=C/C=C/c3ccco3)SC2=S)cc1`, the growth was 88.4% in the experiment on HCT-15 colon; 102% in the experiment on HT29 colon; 98.1% in the experiment on SNB-75 CNS; 92.4% with SNB-19 CNS; 93.8% with U251 CNS; 73.3% in the experiment with PC-3 prostate. The growth with UACC-62 melanoma is 89%; in the experiment with LOX IMVI melanoma, 96.2%; with SK-MEL-28 melanoma it was 95.8%; in the experiment on EKVX NSCLC, 95.4%; with SN12C renal it was 91.4%; with UO-31 renal, 84%. For the same molecule, the growth in the experiment on TK-10 renal was 117%; with ACHN renal it was 101%; with CCRF-CEM leukemia it was 61.2%; in the experiment with MOLT-4 leukemia, 9.93% (active).
`COc1cc(-c2nc(SC(C)C)n(C(C)C)c(=O)c2C#N)ccc1OCc1ccccc1`: the growth is 73.8% in the experiment on HCT-15 colon; 91.2% in the experiment on HT29 colon; 82.4% with SNB-75 CNS; 83.8% with SNB-19 CNS; 32.7% with U251 CNS; 73.1% in the experiment with PC-3 prostate. In addition, the growth with UACC-62 melanoma was 90.4%; with LOX IMVI melanoma, 62.1%; in the experiment with SK-MEL-28 melanoma, 96.8%; in the experiment on EKVX NSCLC, 81.3%; with SN12C renal it was 16.2%; in the experiment with UO-31 renal, 56.8%. In addition, the growth in the experiment on TK-10 renal is 42.1%; in the experiment on ACHN renal, 32.5%; in the experiment with CAKI-1 renal, 54.8%; in the experiment on CCRF-CEM leukemia, 33%.
For `O=C(NCCN1CCCC1)c1ccc(-c2nc3ccc4[nH]ncc4c3c3c2CCCC3)cc1`, the growth is 26.1% in the experiment with HCT-15 colon; 4.8% (active) with HT29 colon; 33.7% with SNB-75 CNS; 7.71% (active) with SNB-19 CNS; 10.7% in the experiment with U251 CNS; 8.15% (active) in the experiment with PC-3 prostate. Besides, the growth in the experiment on UACC-62 melanoma was 18.4%; in the experiment on LOX IMVI melanoma, -89.6% (active); with SK-MEL-28 melanoma it was 5.05% (active); in the experiment on SK-MEL-2 melanoma, 10.1%; in the experiment on EKVX NSCLC, 24%; in the experiment with SN12C renal, 8.98% (active). The growth is 43.3% with UO-31 renal; 27.3% in the experiment with TK-10 renal; 15.8% in the experiment with ACHN renal; -80% (active) with A498 renal; 9% (active) in the experiment on CCRF-CEM leukemia; -26% (active) in the experiment on MOLT-4 leukemia.
On to `Cc1cc(C)c2sc(=O)n(Cc3nnc(SCCC(=O)O)o3)c2n1`, for which the growth with HCT-15 colon is 99.6%; in the experiment on HT29 colon, 110%; in the experiment on SNB-75 CNS it was 103%; in the experiment on SNB-19 CNS, 95.4%; with U251 CNS, 102%; in the experiment with PC-3 prostate it was 92.7%. The growth in the experiment with UACC-62 melanoma was 95.5%; with LOX IMVI melanoma, 99.2%; in the experiment with SK-MEL-28 melanoma, 101%; in the experiment with EKVX NSCLC, 102%; in the experiment with SN12C renal, 97.8%; with UO-31 renal it was 91.8%. The growth in the experiment on TK-10 renal was 103%; with ACHN renal, 103%; with CAKI-1 renal, 89.5%; in the experiment on CCRF-CEM leukemia, 56.6%; in the experiment on MOLT-4 leukemia it was 90.6%.
For the molecule `C=C(C=O)[C@@H]1CC[C@]2(CO)CC[C@]3(C)[C@H](CC[C@@H]4[C@@]5(C)CCCNC(C)(C)[C@@H]5CC[C@]43C)[C@@H]12`, the growth in the experiment on HCT-15 colon is -8.29% (active); with HT29 colon, -3.52% (active); with SNB-19 CNS, 79.7%; in the experiment with U251 CNS it was 29.8%; in the experiment on PC-3 prostate, 11.4%; in the experiment on SK-MEL-5 melanoma, 78%. In addition, the growth was 83.2% in the experiment with UACC-62 melanoma; 47.1% with SK-MEL-28 melanoma; 99.5% in the experiment on SK-MEL-2 melanoma; 88.2% in the experiment with EKVX NSCLC; 54.6% in the experiment on SN12C renal; 78.3% in the experiment on UO-31 renal. The growth with TK-10 renal was 125%; in the experiment with ACHN renal it was 88.9%; in the experiment on CAKI-1 renal, 67.5%; in the experiment on CCRF-CEM leukemia, 2.49% (active); in the experiment on MOLT-4 leukemia, 28%.
For `O=C(Nc1ccc(Br)cc1)Nc1nc2ccc([N+](=O)[O-])cc2s1`, the growth with HCT-15 colon is -11.3% (active); in the experiment with HT29 colon, 7.76% (active); in the experiment on SNB-19 CNS, 19.1%; in the experiment on U251 CNS, 0.478% (active); in the experiment with PC-3 prostate, 0.887% (active); in the experiment with SK-MEL-5 melanoma it was -82.2% (active). The growth was -19.6% (active) with UACC-62 melanoma; 6.25% (active) in the experiment with SK-MEL-28 melanoma; -22.7% (active) with SK-MEL-2 melanoma; 9.52% (active) in the experiment with EKVX NSCLC; 4.21% (active) in the experiment with SN12C renal; 5.94% (active) in the experiment with UO-31 renal. For the same molecule, the growth in the experiment on TK-10 renal was -2.48% (active); with ACHN renal it was 3.61% (active); in the experiment with CAKI-1 renal, -2.25% (active); in the experiment on CCRF-CEM leukemia, 10.9%; in the experiment on MOLT-4 leukemia, 3.2% (active).
Turning to `N#Cc1cccc(/C(N)=N/C(N)=N/c2nc3ccccc3s2)c1`, the growth in the experiment with HCT-15 colon was 31.9%; in the experiment with HT29 colon, 11.3%; in the experiment on SNB-75 CNS, 22.2%; in the experiment with SNB-19 CNS it was 27.3%; in the experiment on U251 CNS it was 27.7%; with PC-3 prostate it was 17.7%. Besides, the growth with UACC-62 melanoma is 34.5%; in the experiment with LOX IMVI melanoma it was 46.2%; in the experiment with SK-MEL-28 melanoma, 65.4%; in the experiment on SK-MEL-2 melanoma it was 40.4%; in the experiment on EKVX NSCLC, 43.3%; in the experiment with SN12C renal it was 34.9%. The growth with UO-31 renal was 44.2%; with TK-10 renal, 81.3%; in the experiment on ACHN renal, 48.3%; with A498 renal, -4.3% (active); in the experiment with CCRF-CEM leukemia, 6.56% (active).
In the case of `C=CCn1c(SCC(=O)Nc2ccc(C(=O)/C=C/c3ccc(Br)cc3)cc2)nnc1-c1c[nH]c2ccccc12`, the growth was 93.4% with HCT-15 colon; 94.1% in the experiment on HT29 colon; 95.4% in the experiment with SNB-75 CNS; 89.1% in the experiment on SNB-19 CNS; 87.9% with U251 CNS; 68% in the experiment with PC-3 prostate. In addition, the growth is 64.6% with UACC-62 melanoma; 49% in the experiment with LOX IMVI melanoma; 97.1% with SK-MEL-28 melanoma; 93.4% in the experiment with SK-MEL-2 melanoma; 82.2% in the experiment with EKVX NSCLC; 81.1% in the experiment on SN12C renal. The growth in the experiment on UO-31 renal was 59.7%; in the experiment on TK-10 renal it was 95.9%; in the experiment on ACHN renal, 87.8%; with A498 renal, 88.9%; in the experiment with CCRF-CEM leukemia it was 83%; in the experiment with MOLT-4 leukemia, 66.3%.
